These results are taken from PubChem BioAssay (NCI).

Structures are written as SMILES. About 83,000 compounds went through this panel and 20% of them were active in at least one assay; those are over-represented in the sample as a whole.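 Assay: single dose, 48 h. Readout: percent growth (0 = no net growth; negative = cell death). Active: <10.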 A number with no mark means an inactive call. The source made the active and inactive calls.

Among the test systems are DU-145 prostate; K-562 leukemia; MALME-3M melanoma; MDA-MB-231 breast; RXF 393 renal; SF-268 CNS; SF-295 CNS; SF-539 CNS; UACC-257 melanoma; M14 melanoma; HCT-15 colon; HT29 colon; SNB-75 CNS; SNB-19 CNS; U251 CNS; PC-3 prostate; SK-MEL-5 melanoma; UACC-62 melanoma; SK-MEL-28 melanoma.
Holding throughout (test): NCI-60 one-dose screen, 48 h (100 = growth as untreated, 0 = no growth, -100 = all killed)
Common to all, as to settings: 10 µM unless noted

For the compound `Cc1cnc(Nc2ccc(OCCN3CCCC3)cc2)nc1NCc1ccco1`, the growth with DU-145 prostate was 83.8%; with K-562 leukemia, 12.9%; in the assay on MALME-3M melanoma, 105%; in the assay with MDA-MB-231 breast it was 55.6%; in the assay with RXF 393 renal, 48%; with SF-268 CNS it was 68.5%. The growth with SF-295 CNS was 84%; with SF-539 CNS, 68.7%; in the assay with UACC-257 melanoma it was 96%; in the assay with M14 melanoma it was 96.3%; with HCT-15 colon, 74.6%; in the assay on HT29 colon it was 50.7%. In addition, the growth was 33.3% with SNB-75 CNS; 94.4% with SNB-19 CNS; 65.8% in the assay with U251 CNS; 72% in the assay with PC-3 prostate; 81.7% with SK-MEL-5 melanoma; 86.9% in the assay with UACC-62 melanoma. For the same compound, the growth in the assay with SK-MEL-28 melanoma is 103%.

For the compound `O=C1NN(C(=O)c2ccc(O)cc2)C(c2ccccc2)=N/C1=C\c1cn(-c2ccccc2)nc1-c1ccccc1`, the growth in the assay with DU-145 prostate was 92%; in the assay with K-562 leukemia, 93.7%; in the assay with MALME-3M melanoma, 99%; with MDA-MB-231 breast it was 106%; with RXF 393 renal, 107%; with SF-268 CNS, 96.8%. The growth in the assay on SF-295 CNS is 95%; in the assay on SF-539 CNS it was 89.1%; with UACC-257 melanoma it was 93.8%; in the assay on M14 melanoma, 96.2%; in the assay with HCT-15 colon, 103%; in the assay on HT29 colon it was 95.1%. Further, the growth is 77.4% in the assay on SNB-75 CNS; 92.5% in the assay with SNB-19 CNS; 96.2% in the assay on U251 CNS; 104% in the assay on PC-3 prostate; 98.7% in the assay on SK-MEL-5 melanoma; 92.9% in the assay with UACC-62 melanoma. Also, the growth in the assay on SK-MEL-28 melanoma was 101%.

With `CCCn1nc(-c2ccccc2)c2c(-c3ccccc3)onc2c1=O`, the growth with DU-145 prostate is 104%; with K-562 leukemia, 29.1%; with MALME-3M melanoma it was 96.5%; with MDA-MB-231 breast, 81.6%; with RXF 393 renal, 90.2%; with SF-268 CNS, 89.2%. Also, the growth in the assay with SF-295 CNS was 74.3%; in the assay on SF-539 CNS, 85%; with UACC-257 melanoma, 112%; with M14 melanoma, 57.2%; in the assay on HCT-15 colon, 61.8%; with HT29 colon, 43.1%. Further, the growth in the assay with SNB-75 CNS was 53%; in the assay with SNB-19 CNS, 77.2%; with U251 CNS it was 72.9%; with PC-3 prostate, 73%; in the assay on SK-MEL-5 melanoma, 79.7%; in the assay on UACC-62 melanoma, 53.8%. The growth in the assay with SK-MEL-28 melanoma is 95.5%.

For `CCCCOc1ccc(NC(=O)n2nc(N=NN(C)C)c3ccc(Cl)cc32)cc1`, the growth is 106% with DU-145 prostate; 93.7% in the assay with K-562 leukemia; 122% with MALME-3M melanoma; 104% with MDA-MB-231 breast; 112% with RXF 393 renal; 102% with SF-268 CNS. Besides, the growth in the assay on SF-295 CNS is 101%; with SF-539 CNS, 104%; with UACC-257 melanoma, 125%; with M14 melanoma it was 89.4%; in the assay on HCT-15 colon, 105%; in the assay on HT29 colon it was 98.1%. Moreover, the growth in the assay on SNB-75 CNS is 89.1%; with SNB-19 CNS, 106%; in the assay with U251 CNS, 118%; in the assay on PC-3 prostate, 88.5%; in the assay on SK-MEL-5 melanoma, 107%; in the assay on UACC-62 melanoma, 86.4%. In the assay with SK-MEL-28 melanoma, the growth is 106%.

`Clc1cnc(Nc2ccc(OCCN3CCCC3)cc2)nc1NCc1ccco1`: the growth was 17.5% in the assay on DU-145 prostate; 16.4% in the assay with K-562 leukemia; 26.1% in the assay with MALME-3M melanoma; -5.14% (active) with MDA-MB-231 breast; -37.7% (active) with RXF 393 renal; 21.1% in the assay with SF-268 CNS. Besides, the growth is 31.2% in the assay with SF-295 CNS; -14.2% (active) with SF-539 CNS; 49.1% with UACC-257 melanoma; 35.1% in the assay on M14 melanoma; 6.01% (active) in the assay with HCT-15 colon; 11.3% in the assay on HT29 colon. Further, the growth in the assay on SNB-75 CNS is -3.83% (active); in the assay with SNB-19 CNS, 38.6%; in the assay on U251 CNS, 19.6%; in the assay with PC-3 prostate, 28.7%; in the assay with SK-MEL-5 melanoma, 46.1%; in the assay with UACC-62 melanoma, 46.5%. For the same compound, the growth with SK-MEL-28 melanoma is 51.7%.

Take `CC[C@@H](C[C@H](CCO)c1ccccc1)c1cc2ccccc2o1`: the growth with DU-145 prostate was 97.9%; in the assay on K-562 leukemia, 77.7%; in the assay on MALME-3M melanoma, 103%; in the assay on MDA-MB-231 breast, 98%; in the assay on RXF 393 renal it was 96.9%; with SF-268 CNS it was 91.2%. Further, the growth with SF-295 CNS is 99.5%; with SF-539 CNS, 104%; in the assay with UACC-257 melanoma, 96.9%; in the assay on M14 melanoma, 91.9%; in the assay on HCT-15 colon, 95.3%; in the assay with HT29 colon, 82.7%. Also, the growth in the assay with SNB-75 CNS was 79.9%; in the assay on SNB-19 CNS, 97.4%; in the assay on U251 CNS, 90.9%; with PC-3 prostate it was 78.8%; with SK-MEL-5 melanoma it was 106%; in the assay with UACC-62 melanoma, 88.4%. Besides, the growth in the assay with SK-MEL-28 melanoma was 102%.

Take `C=C1c2c(C)nn(-c3ccc(S(N)(=O)=O)cc3)c2N(C)C23CC1C1(C)c4c(C)nn(-c5ccc(S(N)(=O)=O)cc5)c4N(C)C(C)(CC12)C3` (configuration not stated): the growth in the assay with DU-145 prostate was 43.6%; in the assay with K-562 leukemia, 29.9%; in the assay on MALME-3M melanoma, 61.6%; with MDA-MB-231 breast, 39.6%; in the assay with RXF 393 renal, 33.3%; in the assay on SF-268 CNS, 42.2%. The growth was 30.1% in the assay with SF-295 CNS; 57.1% in the assay with SF-539 CNS; 49% in the assay on UACC-257 melanoma; 20.6% with M14 melanoma; 14.6% with HCT-15 colon; 13.6% with HT29 colon. The growth with SNB-75 CNS was 76%; with SNB-19 CNS it was 43%; in the assay with U251 CNS it was 24.7%; with PC-3 prostate it was 23.6%; in the assay with SK-MEL-5 melanoma, 45.5%; in the assay with UACC-62 melanoma, 37.5%. Also, the growth in the assay with SK-MEL-28 melanoma was 30.7%.

Consider `COc1ccc(-c2cc(-c3cc(OC)ccc3OC)[nH]c(=O)c2C#N)cc1`, for which the growth with DU-145 prostate is 74.2%; in the assay with K-562 leukemia it was 25.4%; with MALME-3M melanoma, 52.4%; in the assay with MDA-MB-231 breast, 55.4%; with RXF 393 renal it was 71.1%; with SF-268 CNS it was 60.3%. Also, the growth in the assay on SF-295 CNS was 31%; in the assay with SF-539 CNS, 50.3%; with UACC-257 melanoma, 59.3%; with M14 melanoma it was 29.1%; with HCT-15 colon, 62.8%; in the assay on HT29 colon it was 38.1%. The growth is 56.4% in the assay with SNB-75 CNS; 68.1% in the assay on SNB-19 CNS; 39.5% in the assay on U251 CNS; 72.6% with PC-3 prostate; 40.1% with SK-MEL-5 melanoma; 47.7% in the assay on UACC-62 melanoma. Also, the growth in the assay with SK-MEL-28 melanoma is 74.8%.
